This is an account of results in PubChem BioAssay (NCATS).

Results filed as inconclusive are left out. Active and inactive are the calls of the source. The call rests on the fitted dose curve; in most records, active means well fitted cell-killing curve with a large enough effect; inconclusive means small, poorly fitted or top-dose-only effect, or effect the other way; inactive means flat fitted curve, though single readings scatter.

What all share (test): Primary qHTS to identify gynecologic anti-cancer compounds using libraries of approved drugs and bioactive compounds (AID 1345084); further: nearly all actives have a fitted effect of over 55% in size
One experiment concerns CASKI. The settings on record: Gynecologic cancer cell panel viability, ATPlite luminescence, 48 h; series mostly up to 57.5 µM. Summed up:
(§1)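 Cell viability after 48 h drug treatment, ATPlite luminescence readout; five doses.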

A further experiment has as its system Es-2. The settings on record: Gynecologic cancer cell panel viability, ATPlite luminescence, 48 h; series mostly up to 57.5 µM. Summed up: as §1
Another experiment concerns HeLa. The following applies: Gynecologic cancer cell panel viability, ATPlite luminescence, 48 h; series mostly up to 57.5 µM. The gist of the method: as §1
The next experiment concerns Hek293T. The following applies: Gynecologic cancer cell panel viability, ATPlite luminescence, 48 h, control line for the selectivity index; series mostly up to 57.5 µM. Summed up:
as §1

Another experiment deals with JEG-3. The settings on record: Gynecologic cancer cell panel viability, ATPlite luminescence, 48 h; series mostly up to 57.5 µM. Summed up: as §1
Another experiment concerns OV90. The settings on record: Gynecologic cancer cell panel viability, ATPlite luminescence, 48 h; series mostly up to 57.5 µM. The gist of the method:
as §1

Another experiment has as its system PA-1. The following applies: Gynecologic cancer cell panel viability, ATPlite luminescence, 48 h; series mostly up to 57.5 µM. The gist of the method: as §1
For another experiment, the system named is SKOV3. The following applies: Gynecologic cancer cell panel viability, ATPlite luminescence, 48 h; series mostly up to 57.5 µM. The gist of the method: as §1
The next experiment concerns Tov-21-G. The following applies: Gynecologic cancer cell panel viability, ATPlite luminescence, 48 h; series mostly up to 57.5 µM. Summed up: as §1
A further experiment relates to CAOV3. The settings on record: Gynecologic cancer cell panel viability, ATPlite luminescence, 48 h; series mostly up to 57.5 µM. The gist of the method:
as §1
Potency means the concentration at half of the fitted maximal effect.

Take `CC(C)(O)C(Cl)(Cl)Cl`: the Potency result in the experiment on CASKI, with Es-2, in the experiment with HeLa, in the experiment on Hek293T, in the experiment on JEG-3 and in the experiment on OV90 was “inactive” each time. The Potency result in the experiment with PA-1, with SKOV3 and with Tov-21-G was “inactive” throughout.
Turning to `NC1(c2ccccc2)CCCCC1`, the Potency entry with CAOV3, in the experiment with CASKI, in the experiment with Es-2, in the experiment with Hek293T, with JEG-3 and in the experiment with OV90 was “inactive” throughout. Moreover, the Potency result in the experiment with PA-1 and with Tov-21-G was “inactive” each time.
Turning to `O=C1CN2CCOC2(c2ccccc2Cl)c2cc(Cl)ccc2N1` (stereo not drawn), the Potency entry in the experiment with CASKI, with Es-2, with HeLa, with Hek293T, with JEG-3 and in the experiment on OV90 was “inactive” in each case. Also, the Potency entry in the experiment with PA-1, in the experiment on SKOV3 and with Tov-21-G was “inactive” throughout.
`CN(C)C(=S)SSC(=S)N(C)C`: the values for the Potency in the experiment with CAOV3 and in the experiment with SKOV3 were 11.2 µM (active) and 1.58 µM (active), respectively. The Potency result in the experiment on CASKI and with HeLa was “inactive” in each case.
For `NC(=O)CN1CCCC1=O`, the Potency entry in the experiment with CASKI, with Es-2, in the experiment with HeLa, with Hek293T, in the experiment on JEG-3 and with OV90 was “inactive” in each case. Besides, the Potency result in the experiment with PA-1, in the experiment on SKOV3 and in the experiment on Tov-21-G was “inactive” in each case.
As for `CN(C)CCc1c[nH]c2ccc(O)cc12`, the Potency entry with CASKI, in the experiment on Es-2, with HeLa, in the experiment with Hek293T, in the experiment on JEG-3 and in the experiment with OV90 was “inactive” throughout. Besides, the Potency result with PA-1, in the experiment with SKOV3 and in the experiment on Tov-21-G was “inactive” each time.
Consider `C[C@H]1CNCCc2ccc(Cl)cc21`, for which the Potency result in the experiment on CASKI, in the experiment with Es-2, in the experiment on HeLa, in the experiment with Hek293T, with JEG-3 and with OV90 was “inactive” throughout. In addition, the Potency entry in the experiment on PA-1, in the experiment on SKOV3 and with Tov-21-G was “inactive” in each case.
For the compound `COc1ccc2c3c1O[C@H]1[C@@H](O)C=C[C@H]4[C@@H](C2)N(C)CC[C@@]341`, the Potency in the experiment with CASKI was 31.6 µM (active).
For `Sc1ccccc1Cl`, the Potency result in the experiment with CASKI, in the experiment with Es-2, in the experiment with HeLa, in the experiment with Hek293T, with JEG-3 and in the experiment on OV90 was “inactive” in each case. The Potency result in the experiment on PA-1, in the experiment on SKOV3 and in the experiment with Tov-21-G was “inactive” throughout.
For the compound `Nc1ccc(N)cc1`, the Potency entry in the experiment on CASKI, in the experiment with Es-2, with HeLa, in the experiment on Hek293T, with JEG-3 and in the experiment with OV90 was “inactive” each time. The Potency result with PA-1, with SKOV3 and with Tov-21-G was “inactive” each time.
For the compound `C=CCOC(Cn1ccnc1)c1ccc(Cl)cc1Cl` (stereo not drawn), the Potency entry in the experiment with CAOV3, with CASKI, in the experiment on Es-2, with Hek293T, with JEG-3 and with Tov-21-G was “inactive” throughout.
With `CNC(C)Cc1ccccc1OC` (stereo not drawn), the Potency result with CASKI, in the experiment on Es-2, in the experiment on HeLa, in the experiment on Hek293T, in the experiment with JEG-3 and with OV90 was “inactive” in each case. In addition, the Potency entry with PA-1, in the experiment with SKOV3 and in the experiment on Tov-21-G was “inactive” in each case.
On to `COc1ccc2c(C(=O)c3ccc(Cl)cc3)c(C)n(CC(=O)O)c2c1`, for which the Potency result in the experiment with CAOV3, in the experiment on CASKI, in the experiment on Hek293T, in the experiment on JEG-3 and in the experiment with OV90 was “inactive” in each case.
As for `CC(Cc1ccccc1)NCCCCl` (stereo not drawn), the Potency result in the experiment on CASKI, in the experiment with Es-2, in the experiment with HeLa, in the experiment with Hek293T, in the experiment with JEG-3 and in the experiment on OV90 was “inactive” each time. In addition, the Potency result in the experiment on PA-1, with SKOV3 and in the experiment with Tov-21-G was “inactive” in each case.
Regarding `CCc1ccc(C2CCNCC2)cc1`, the Potency result with CASKI, with Es-2, in the experiment with HeLa, in the experiment with Hek293T, in the experiment with JEG-3 and in the experiment with OV90 was “inactive” in each case. Also, the Potency result in the experiment on PA-1, with SKOV3 and in the experiment with Tov-21-G was “inactive” in each case.
As to `O=C(CCCN1CCC(n2c(=O)[nH]c3ccccc32)CC1)c1ccc(F)cc1`, the Potency entry with CAOV3, in the experiment with Es-2, with HeLa, in the experiment on Hek293T, with JEG-3 and with OV90 was “inactive” throughout. The Potency entry with PA-1, with SKOV3 and in the experiment with Tov-21-G was “inactive” in each case.
As to `O=c1[nH]c2cc(Cl)ccc2n1C1CCNCC1`, the Potency result in the experiment on CAOV3, in the experiment on Es-2, in the experiment on HeLa, with Hek293T, with JEG-3 and in the experiment on OV90 was “inactive” each time. Further, the Potency result in the experiment on PA-1, with SKOV3 and in the experiment on Tov-21-G was “inactive” in each case.
For the compound `N#Cc1nn(-c2c(Cl)cc(C(F)(F)F)cc2Cl)c(N)c1S(=O)C(F)(F)F` (stereo not drawn), the Potency result in the experiment with CAOV3, in the experiment with CASKI, with Es-2, in the experiment with HeLa, in the experiment on JEG-3 and with OV90 was “inactive” each time. For the same compound, the Potency result in the experiment on PA-1 and with Tov-21-G was “inactive” each time.
For `CN1CCc2cc(Cl)c(O)cc2[C@H]2c3ccccc3CC[C@@H]21`, the Potency result with CAOV3, with CASKI, in the experiment with Es-2, in the experiment on HeLa, with Hek293T and in the experiment on PA-1 was “inactive” each time. Also, the Potency entry in the experiment on SKOV3 and with Tov-21-G was “inactive” throughout.
`COP(=S)(OC)Oc1ccc(Sc2ccc(OP(=S)(OC)OC)cc2)cc1`: the Potency entry in the experiment with CAOV3, in the experiment with CASKI, in the experiment on Es-2, in the experiment with HeLa, with JEG-3 and in the experiment with OV90 was “inactive” each time. In addition, the Potency entry in the experiment with PA-1, in the experiment on SKOV3 and in the experiment with Tov-21-G was “inactive” each time.
For the compound `CC[C@H](O)C(C[C@H](C)N(C)C)(c1ccccc1)c1ccccc1`, the Potency result with Es-2, in the experiment on HeLa, in the experiment on Hek293T, in the experiment on JEG-3, in the experiment with PA-1 and in the experiment with Tov-21-G was “inactive” in each case.
